An excerpt weighted towards active compounds, which were near 12% of everything screened.
BAZ2B block: BAZ2B (human) inhibition; Q9UIF8; AlphaScreen BAZ2B-H3K14Ac peptide displacement; Potency, µM (doses to about 114 µM), for inactives: top-dose activity change, negative = inhibition, actives largely listed as inhibitors; hit rate 4.4% among 360,000; AID 504333; also: % is scaled to controls: 0 for no effect and ±100 for the full control effect; nearly all actives have a fitted effect of over 60% in size
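In this displacement format the biotinylated H3(5-23) peptide acetylated at Lys14 serves as ligand at 50 nM, with BAZ2B at 50 nM in PBS pH 7.4 containing 0.01% Tween-20. Donor and acceptor beads are 10 ug/mL final.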
Sfp PPTase inh: inhibitors of Bacillus subtilis Sfp phosphopantetheinyl transferase; Q9F4F7; Biochemical Sfp PPTase activity, qHTS; Potency, µM, for the others: largest response in the series, negative = inhibition, most hits filed as inhibitors; hit rate 3.5% among 310,000; AID 1490;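 also: the enzyme is Sfp with the accession as filed and its product quenches rhodamine fluorescence; 0% = enzyme reaction without inhibitor and -100% = no enzyme wells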
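With Hepes-Na pH 7.6 buffer containing 10 mM MgCl2, Sfp (15 nM) modified BHQ-2-YbbR (12.5 uM) using rhodamine-CoA (5 uM). Two reads 30 minutes apart at 525/598 nm yielded each well's rate.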
G9a block: inhibitors of human histone lysine methyltransferase G9a | Potency, µM (top dose mostly 102 µM), without a hit: at the top dose activity, negative = inhibition, actives largely listed as inhibitors | Q96KQ7 | hit rate 8.8% among 350,000 | AID 504332 | G9a H3K9 monomethylation, AlphaScreen, 2 h; also: % is scaled to controls: 0 for no effect and ±100 for the full control effect; nearly all actives have a fitted effect of over 75% in size
Target sequence (Q96KQ7 913-1193 limits assumed): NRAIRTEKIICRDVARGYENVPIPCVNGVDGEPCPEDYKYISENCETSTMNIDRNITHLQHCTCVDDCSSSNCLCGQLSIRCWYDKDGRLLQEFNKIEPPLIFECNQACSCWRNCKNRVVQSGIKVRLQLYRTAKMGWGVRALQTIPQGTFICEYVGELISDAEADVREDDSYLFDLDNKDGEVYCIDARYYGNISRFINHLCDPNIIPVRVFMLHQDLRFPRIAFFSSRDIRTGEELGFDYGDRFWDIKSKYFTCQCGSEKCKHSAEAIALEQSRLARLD
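Step 1: enzyme (final 20 nM) with compound, 15 min RT. Step 2: substrate peptide 500 nM and SAM 20 uM, 2 h RT. Step 3: anti-H3K9me1 antibody and AlphaScreen beads, 10 min, then plate read.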
JMJD2A Tudor inh: blocks the human JMJD2A Tudor domain; O75164; AlphaScreen JMJD2A-Tudor / H3K4me3 peptide binding; Potency, µM (doses to about 114 µM), inactives show top-dose activity change, negative = inhibition, hits mostly inhibitors; hit rate 4.4% among 390,000; also: % is scaled to controls: 0 for no effect and ±100 for the full control effect; nearly all actives have a fitted effect of over 50% in size
L3MBTL1 block: blocks human L3MBTL1 | hit rate 0.66% among 230,000 | AlphaScreen L3MBTL1–H3K9me1 peptide binding | Potency, µM (doses to about 57.1 µM), for inactives: at the top dose activity, negative = inhibition, hits mostly inhibitors | Q9Y468; also: % is scaled to controls: 0 for no effect and ±100 for the full control effect; nearly all actives have a fitted effect of over 60% in size
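AlphaScreen proximity signal between nickel-chelate acceptor and streptavidin donor beads (final 10 ug/mL) reports binding of 50 nM L3MBTL1 to 75 nM biotin-H3 K9me1 peptide; complex incubated with compounds 30 min at room temperature; cefsulodin titration as control.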
HP1b chromo inh: blocks HP1-beta chromodomain binding to methylated histone tails | AlphaScreen HP1-beta / biotin-H3K9me3 peptide binding | Potency, µM (highest dose often 114 µM), for the others: top-dose activity change, negative = inhibition, hits mostly inhibitors | hit rate 0.56% among 390,000 | AID 540317; also: nearly all actives have a fitted effect of over 70% in size
Target sequence (P83916 whole entry, looked up): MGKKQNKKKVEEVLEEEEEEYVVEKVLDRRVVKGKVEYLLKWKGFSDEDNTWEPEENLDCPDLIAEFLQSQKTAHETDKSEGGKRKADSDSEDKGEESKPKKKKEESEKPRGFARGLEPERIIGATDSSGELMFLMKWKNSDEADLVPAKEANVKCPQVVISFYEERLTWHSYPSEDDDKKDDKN
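AlphaScreen: HP1-beta (50 nM) preformed 30 min with biotin-H3(1-18)K9me3 peptide (50 nM) in PBS pH 7.4, 0.01% Tween-20. Compound added for 30 min at RT, then streptavidin donor/nickel chelate acceptor beads (10 ug/mL) for 30 min.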
An asterisk follows results filed as active; ? = inconclusive; · = no result shown; [ ] = another dose, or the depositor's remark. Calls follow the shape of the dose curve; as a rule, active = well fitted curve in the direction sought with a large enough effect; inconclusive = small, poorly fitted or top-dose-only effect, or another doubt; inactive = no such curve, though single readings can be large; an effect the other way counts as inactive or inconclusive. Potency is read from the fitted curve at half-maximal effect.

SMILES	BAZ2B block	Sfp PPTase inh	G9a block	JMJD2A Tudor inh	L3MBTL1 block	HP1b chromo inh
Cc1c(P(=S)(c2ccccc2)c2ccccc2)c2ccccc2n1C(=O)NCc1ccc(F)cc1	·	·	·	-16%	·	·
Cc1ccc(C(c2c(O)nc3n(c2=O)CCS3)c2c(O)nc3n(c2=O)CCS3)cc1	3%	?	10µM*	-18%	2%	6%
CCN(C(=O)COC(=O)c1ccc(SC)cc1OC)C1CCS(=O)(=O)C1 (stereo unspecified)	·	·	·	7%	0%	29%
CC1(C)CC(NC(=O)c2ccc(Br)o2)CC(C)(C)N1	5%	6%	-4%	-5%	·	4%
COc1ccc(Nc2nnc(SCC(=O)N3CCCC3)s2)cc1	-6%	6%	35µM*	5%	·	37%
CC12CCC(=O)N1C(C(=O)Nc1nnc(SCc3ccccc3F)s1)CS2 (stereo unspecified)	-25%	2%	79µM*	-20%	·	22%[57 µM]
CCOC(=O)N1CCC(=NNc2nc(C)cc(=O)[nH]2)CC1	-3%	79µM*	40µM*	-4%	·	31%
O=C1c2c(O)cc(O)cc2O[C@H](c2ccc(O)c(O)c2)[C@@H]1O	?	-14%	-12%[59 µM]	·	·	·
CCOc1ccc(N2C(=O)CC(N3CCN(C(=O)CN4CCCC4)CC3)C2=O)cc1 (stereo unspecified)	-24%	5%	?	-11%	2%	34%
COc1ccc(C(=O)/C=C/c2ccc(OCc3ccccc3)cc2)cc1CSCC(=O)O	-6%	8%	56%	56µM*	·	-17%
C=CCn1c(-c2cc(Cl)ccc2OC)n[nH]c1=S	1%	0%	1.6µM*	7.9µM*	·	8%
C=COCCNC(=S)Nc1cccc(Cl)c1	-11%	18%	6%	-7%	6%	26%
O=C(Nc1nc(=S)ss1)c1c(F)cccc1F	-20%	22µM*	18µM*	5%	4%	46%
CCN(CC)S(=O)(=O)c1ccc2c(c1)NC(=O)C1CCCN21 (stereo unspecified)	3%	-1%	-7%	5%	·	29%
Cc1cc(C)nc(SCC(=O)c2ccc(O)cc2O)n1	-5%	45µM*	40µM*	-12%	·	63%
COc1ccc(OCC(=O)NC(=O)c2ccccc2)c([N+](=O)[O-])c1	-13%	·	-35%[12.7 µM]	5%	4%	49%
Cc1cc(/C=C(\C#N)C(N)=O)c(C)n1-c1ccc(N2CCOCC2)c([N+](=O)[O-])c1	?	-17%	?	?	-13%	?
OC(CN1CCOCC1)c1ccc(F)cc1 (stereo unspecified)	50µM*	-13%	-41%	20µM*	-6%	?
COc1cc(NS(C)(=O)=O)ccc1Nc1c2ccccc2nc2ccccc12	?	-2%	12µM*	?	-9%	-6%
Cn1ccc(C(=O)Nc2sc3c(c2C#N)CCC3)n1	?	-19%	35µM*	1%	·	12%
CN1CCc2c(sc3c2C(=O)NC(c2ccc(OC(=O)c4ccc(Cl)cc4)cc2)N3)C1 (stereo unspecified)	?	·	16µM*	-11%	·	22%
CSc1ccc(CN(C)C(=O)c2cc3ccccc3o2)cc1	21%	1%	0%	12%	·	47%
Cc1ccc(-c2ccc(=O)n(CC(=O)NCCc3ccccc3)n2)cc1	1%	·	-24%[59 µM]	-25%	·	-6%
Cc1ccc(C)c(NC(=S)NNc2ccc(F)cc2F)c1	20µM*	-17%	45µM*	32µM*	·	?
CN(C)CCSc1nc(N)c2c3c(sc2n1)CN(C)CC3	-7%	12%	45µM*	-14%	-3%	10%
CC(C)CNC(=S)N1CCN(Cc2ccc3c(c2)OCO3)CC1	22µM*	79µM*	16µM*	20µM*	-16%	25µM*
C[C@@]1(C(NS(=O)(=O)c2cccc3cccnc23)c2ccc(-c3ccccc3)cc2)C[C@H]1C1CCCCC1 (stereo partly specified)	·	24%	·	·	·	·

Compound activity as filed in PubChem BioAssay.
